Rows were chosen to be rich in hits. Some 9.3% of all compounds tested hit in one or more screens of this group.
Vaccinia mCherry: vaccinia inhibition (mCherry reporter); Potency, µM (doses to about 36.5 µM), for inactives: at the top dose activity change, negative = inhibition, usual class: inhibitors; Vaccinia virus mCherry reporter infection, fluorescence; 310,000 tested, 0.63% active; AID 720579; calls by dose curve; tested in A549 cells; note: potency is the fitted concentration of half-maximal effect; nearly all actives have a fitted effect of over 35% in size
HCMV inh: human cytomegalovirus inhibition; activity change, negative = inhibition, % at 57.5 µM; AID 1259415; HFF cells, HCMV-luciferase reporter, 72 h; active compounds read low; 410,000 tested, 4.5% active; in the data active = activity change below about -60%; inconclusive = no clear call, values can overlap the other calls; inactive = above about -39%
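Screen run at 2 compound doses on HFFs infected with reporter HCMV, MOI 1 PFU/cell. Luciferase activity from cell lysates at 72 h post infection gave inhibition relative to buffer-only and Salinomycin wells.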
HCV inhibitor: inhibitors of hepatitis C virus infection; Huh7.5.1 HCVcc-Cre infection, luciferase reporter, 44 h; Potency, µM (titrated, usually from 41.8 µM), inactives show top-dose activity change, negative = inhibition, hits mostly inhibitors; 340,000 tested, 3.4% active; note: potency is the fitted concentration of half-maximal effect
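Seed cells (1,000/well) for 4 h; treat with compound and infect with HCVcc-Cre, moi about 0.5. Incubate 44 h, then detect luciferase activity.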
Sm TGR inh: inhibitors of Schistosoma mansoni thioredoxin glutathione reductase; Q962Y6; 360,000 tested, 3% active; AID 485364; Potency, µM (top dose mostly 114 µM), without a hit: top-dose activity change, negative = inhibition, usual class: inhibitors; purified TGR, DTNB reduction, TNB absorbance 405 nm; note: potency is the fitted concentration of half-maximal effect; nearly all actives have a fitted effect of over 60% in size
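TGR 20 nM + NADPH 100 uM (dispensed conc.), cpd preinc 15 min RT; start with NADPH (500 uM addition) then DTNB (15 mM addition). Kinetic TNB absorbance, 405 nm filter. Four-parameter Hill fit across titration.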
FMDV inh: blocks foot and mouth disease virus; FMDV antiviral cell-based qHTS; Potency, µM (series often up to 57.9 µM), inactives show at the highest dose activity change, negative = inhibition, actives largely listed as inhibitors; 410,000 tested, 1.2% active; calls by dose curve; tested in HEK293T cells; note: read-out not given here; potency is the fitted concentration of half-maximal effect; nearly all actives have a fitted effect of over 45% in size
Vaccinia Venus: inhibitors of vaccinia virus (Venus reporter). Vaccinia virus Venus reporter expression, fluorescence. Potency, µM (titrated, usually from 36.5 µM), inactives show at the highest dose activity change, negative = inhibition, hits mostly inhibitors. 330,000 tested, 0.46% active. AID 720580; calls by dose curve; tested in A549 cells; note: potency is the fitted concentration of half-maximal effect; nearly all actives have a fitted effect of over 30% in size
* marks the source's active call; other numbers are inactive results; i = inactive; ? = inconclusive; . = no result given; [ ] = another dose, or the depositor's remark. Unless noted, calls come from the whole dose curve; as a rule, active = well fitted curve in the direction sought with a large enough effect; inconclusive = small, poorly fitted or top-dose-only effect, or another doubt; inactive = no such curve, though single readings can be large; an effect the other way counts as inactive or inconclusive. % is set by controls: 0 for no effect and ±100 for the full control effect.

SMILES	Vaccinia mCherry	HCMV inh	HCV inhibitor	Sm TGR inh	FMDV inh	Vaccinia Venus
O=C(CN1C(=O)/C(=C/c2ccccc2)SC1=S)NC1C=CS(=O)(=O)C1 (stereo not given)	-26%	?	11%	0%	-10%	-1%
NC(=O)COc1ccc(NS(=O)(=O)Cc2ccccc2)cc1	i	25	25%	?	14%	-6%
CCOc1ccc2c(c1)nc(SCC(=O)c1ccc(Br)s1)n2C	.	-25	?	35µM*	44%	.
CCOC(=O)N1CCN(C(=O)c2oc3ccc(S(=O)(=O)N4CC(C)CC(C)C4)cc3c2C)CC1 (stereo not given)	.	?	?	0%	?	.
CC1CC(C)(C)Nc2ccc(N=O)cc21 (stereo not given)	?	-60*	?	14µM*	?	0%
CCC(=O)N1CCc2cc(CNS(=O)(=O)c3cccs3)ccc21	-6%	9	.	-3%	30%	-6%
Cc1oc(-c2ccc(Cl)cc2)cc1C(=O)O	-6%	120	-3%	0%	-1%	-20%
Cc1ccc(NS(=O)(=O)c2ccc(NC(=O)c3cccc(NC(=O)C(C)C)c3)cc2)cc1	.	-34	10µM*	0%	?	?
CSc1ccccc1NC(=O)C1CCCO1 (stereo not given)	.	9	?	1%	15%	.
CC1CCN(C(=O)CCN2C(=O)/C(=C/c3cccs3)SC2=S)CC1	?	6	?	4%	-11%	-26%
COc1ccccc1OCC(=O)NCCCN1CCOCC1	-4%	15	-1%	0%	1%	-1%
Cn1ncc(Cl)c1C(=O)NCc1ccco1	-4%	4	2%	18µM*	-4%	-9%
Cc1cccnc1CCNC(=O)c1ccc(OC2CCN(Cc3ccccn3)CC2)cc1	-13%	-36	-16%	-30%	?	-13%
C[C@H](NC(=O)c1nc[nH]c1C(=O)N1CCNCC1)C(=O)OCc1ccccc1	-13%	-10	-4%	-1%	-18%	2%
O=C(NNC(=O)c1ccccc1OCc1ccccc1Cl)c1csc(N2CCOCC2)n1	.	13	10µM*	-2%	-8%	.
CCc1ccccc1NC(=O)/C(=C/c1ccco1)c1ccccc1	.	-24	?	35µM*	?	-26%
COc1ccc(NC(=O)/C(C#N)=C/c2c(C)nn(-c3ccc(F)cc3)c2Cl)cc1OC	.	-15	-4%	1%	22µM*	.
CC(C)/C=C1\CCc2c([nH]c3ccccc23)C1=O	-10%	-70*	3%	13%	25%	-3%
CNC(=S)Nc1cc2oc3ccccc3c2cc1OC	?	-12	11µM*	-23%	24%	-28%
NS(=O)(=O)c1ccc(NC(=S)NC(=O)c2ccco2)cc1	-11%	-35	13%	56µM*	22%	-12%
Cc1ccc(N2C(=O)c3ccccc3NC2c2ccccc2O)cc1 (stereo not given)	-3%	62	-27%	-4%	23%	12%
CCCC(=O)NC1CCc2cc(OC)c(OC)c(OC)c2-c2ccc(OC)c(=O)cc21 (stereo not given)	?	-91*	?	.	-6%	?
CN1CCN(c2ccc3sc(-n4ccc5ccccc54)nc3c2)CC1	-14%	-104*	.	.	?	-16%
CC1CN(C(=O)c2cc(F)c(F)cc2Cl)CC(C)O1 (stereo not given)	.	79	17%	.	-8%	.
COc1ccc(CN2CC(C(=O)NCc3cccc(OC)c3)CC2=O)cc1 (stereo not given)	-14%[1.46 µM]	-105*	-23%	-1%	-11%	-18%
SMILES	Vaccinia mCherry	HCMV inh	HCV inhibitor	Sm TGR inh	FMDV inh	Vaccinia Venus
Cc1ccc(-c2nc(NCCN(C)C)c3ccccc3n2)cc1	?	24	-25%	-28%	36%	?
COc1ccc(-c2nc3sc(CCNS(=O)(=O)c4c(C)cc(C)cc4C)c(C)n3n2)cc1	?	-83*	.	1%	17%	?
C[C@H]1CNC(=O)c2c(C(=O)Nc3ccc(CNC(=O)OC(C)(C)C)cc3)ncn21	?	?	.	.	28µM*	?
O=S1(=O)C=C(SCCN2CCCCC2)c2ccccc21	-29%	-20	-21%	-4%	1%	-11%
O=C(O)c1ccc(-n2nncc2-c2ccccc2)cc1	i	-5	15%	5%	14%	-3%
CC(NC(=O)CCCn1c(=O)c2cccn2c2cccnc21)c1ccccc1 (stereo not given)	-11%	-65*	.	5%	2%	-13%
O=C(O)CCN1C(=O)/C(=C/c2ccc(-c3nc4ccccc4s3)o2)SC1=S	.	50	9%	-32%	6%	-13%
COc1ccccc1NC(=O)c1ccc([N+](=O)[O-])o1	.	-63*	-24%	.	-26%	.
CC[C@@]1(C(=O)OC)N[C@H](CN(C)C(=O)NC(C)C)[C@@H]2C(=O)N(Cc3ccccc3)C(=O)[C@@H]21	-1%	11	-21%	.	0%	-1%
Cc1ccc(NC(=O)c2ccc([N+](=O)[O-])s2)cc1S(=O)(=O)N1CCOCC1	?	-94*	?	.	?	?
O=C(Nc1cc(SCCO)cc([N+](=O)[O-])c1)c1ccc(Br)o1	?	-36	?	7%	32µM*	-14%
CC(C)CCNC(=O)[C@@H](c1ccccc1)N1Cc2ccccc2C1=O	-2%	-1	.	2%	43%	0%
Cc1cnc(C)c(Nc2nc(C(N)Cc3ccc(F)cc3)cs2)n1 (stereo not given)	-10%	-11	.	.	-21%	-2%
O=C(Nc1ccc(F)cc1)c1ccc(C(=O)N2CCCC(O)C2)cc1 (stereo not given)	-12%	-11	8%	4µM*	1%	-18%
CCC(C)Sc1nc2ccccc2n1CC(=O)O (stereo not given)	.	-15	1%	0%	2%	.
COc1cccc(-c2cc(C(F)(F)F)nc(-n3cncn3)n2)c1	.	-20	-29%	6%	-7%	.
Cc1ccc2nc(NC(=O)c3ccccn3)sc2c1	22µM*	-98*	?	12%	8.9µM*	?
Cc1noc(C)c1-c1ccc(C(=O)NCCC(F)(F)F)c2occc12	-5%	94	.	.	8%	-15%

Screening data from PubChem BioAssay.
